The results in this text go back to PubChem BioAssay AID1851 (National Center for Advancing Translational Sciences (NCATS), 2009).

The campaign covered roughly 16,000 compounds. About 5,100 (32%) were called active. Inconclusive results (about 25%) are left out. Calls come from the whole dose curve; as a rule, active = well fitted curve in the direction sought with a large enough effect; inconclusive = small, poorly fitted or top-dose-only effect, or effect the other way; inactive = no such curve, though single readings can be large or run the other way. The list shows a part of the results.
% is set by controls: 0 for no effect and ±100 for the full control effect.

Chain of Cytochrome P450 3A4 (Homo sapiens) (P08684 whole entry, looked up): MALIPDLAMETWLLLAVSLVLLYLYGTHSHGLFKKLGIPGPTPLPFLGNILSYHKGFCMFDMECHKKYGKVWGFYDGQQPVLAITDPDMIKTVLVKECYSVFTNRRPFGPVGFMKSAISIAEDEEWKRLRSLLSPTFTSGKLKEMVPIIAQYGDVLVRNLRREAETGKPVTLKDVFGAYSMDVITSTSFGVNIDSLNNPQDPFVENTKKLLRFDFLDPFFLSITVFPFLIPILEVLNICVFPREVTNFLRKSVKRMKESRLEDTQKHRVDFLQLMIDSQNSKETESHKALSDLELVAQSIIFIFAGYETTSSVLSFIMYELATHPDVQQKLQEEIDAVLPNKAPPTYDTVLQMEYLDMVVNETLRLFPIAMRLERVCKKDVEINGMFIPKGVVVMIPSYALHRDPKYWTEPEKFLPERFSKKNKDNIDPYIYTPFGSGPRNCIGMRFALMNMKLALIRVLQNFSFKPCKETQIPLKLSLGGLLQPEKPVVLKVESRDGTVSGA

The assay addresses Cytochrome P450 3A4 (Homo sapiens) (UniProt P08684). Nature of the assay: Cytochrome panel assay with activity outcomes. The following applies: recombinant CYP, pro-luciferin dealkylation, luminescence, p450-cyp3a4; series mostly up to 57.1 µM; activity, negative = inhibition: at the top concentration.
`Cc1cc(C(=O)N/N=C/c2cccc(OC(=O)c3ccco3)c2)n[nH]1`: the activity, negative = inhibition is 7.86% [at 2.29 µM] (inactive). Usually AC50 stands for the concentration giving half of the maximal activity seen. Take `Cc1cccc(/C(N)=N/OC(=O)CCCN2C(=O)c3ccccc3C2=O)c1`: the AC50 is 4.47 µM (active). Turning to `NC(=O)C1(NC(=O)[C@@H]2CC3(CC(c4cccc(NC(=O)c5cc([N+](=O)[O-])cc([N+](=O)[O-])c5)c4)=NO3)CN2C(=O)c2ccccc2)CC1` (some centres not stated), the AC50 was 3.16 µM (active).

On to `CN(C)c1ccc(-c2ccc3ncnc(-n4ccnc4)c3c2)cc1`, for which the AC50 is 1 µM (active). Regarding `Nc1nonc1-c1noc(CCCN2C(=O)c3ccccc3C2=O)n1`, the AC50 was 7.94 µM (active).

As for `COc1cc2nc(N3CCN(C(=O)OCc4ccccc4)[C@H](C(=O)NC(C)(C)C)C3)nc(N)c2cc1OC`, the AC50 is 3.98 µM (active). The same measure, in the same setting: with `COc1ccc(O[C@H]2C=C[C@@H](c3ccccc3)O[C@H]2CO/N=C2/[C@H]3O[C@@H]3[C@@H](O)[C@H]3[C@H]2CCn2c(=O)n(-c4ccccc4)c(=O)n23)cc1` the figure was 3.16 µM (active). In the case of `Cc1ccc(Oc2ccccc2/C=C2\SC(=O)N(C)C2=O)cc1`, the AC50 was 14.1 µM (active). Turning to `COc1cccc(-c2nccc(N(C)Cc3ccco3)n2)c1`, the AC50 was 20 µM (active).

Regarding `CCNC(=S)NNC(=O)Cc1ccccc1`, the “activity, negative = inhibition” value was 7.45% (inactive). For the compound `COC(=O)c1ccc(NC(C)=O)o1`, the “activity, negative = inhibition” value is -12.1% (inactive). Still for that read-out and setting: the same measure for `CC(=O)C[C@H](O)[C@@H](NC(=O)OC(C)(C)C)C(C)C`: -26.2% [at 11.4 µM] (inactive); for `Cc1ccc(S(=O)(=O)Oc2cc(N)c3c(n2)CCC3)cc1`: -14.1% [at 11.4 µM] (inactive); for `CC(=O)c1cn(CCCCCCCCCCn2cc(C(C)=O)c(=O)[nH]c2=O)c(=O)[nH]c1=O`: 2.06% [at 2.29 µM] (inactive). `COn1c(SCc2ccc(C)cc2C)nc2ccccc2c1=O`: the AC50 is 12.6 µM (active). On to `O=C(CSc1nc2ccccc2c(=O)n1NC(=O)Cc1ccccc1)NCc1ccccc1Cl`, for which the AC50 was 5.62 µM (active). `COc1ccc2nc(SCC(=O)NN)cc(C)c2c1`: the AC50 was 2.82 µM (active). Same read-out and setting: the same measure for `Cc1cc(C)n(C(=O)CCCCCCCCC(=O)n2nc(C)cc2C)n1`: 4.47 µM (active). Regarding `Cc1ccc(-n2nnnc2C(=Cc2ccc(N(C)C)cc2)c2nnnn2-c2ccc(C)cc2)cc1`, the AC50 was 3.16 µM (active). Regarding `Cc1nc2sccc2c(=O)n1-c1cccc(Cl)c1`, the activity, negative = inhibition is 17.4% [at 11.4 µM] (inactive). For `COC(=O)[C@@]1(Cc2ccccc2)[C@H]2c3cc(C(=O)N4CCCC4)[nH]c3C[C@H]2CN1C(=O)c1ccccc1`, the AC50 was 2.51 µM (active). In the case of `CCC/C=C(\CCC)C(NS(=O)(=O)c1cccc2cccnc12)c1ccc(-c2ccccc2)cc1` (configuration not stated), the AC50 was 3.16 µM (active).

For `COCCn1c(=O)c(-c2cc(F)cc(F)c2)nc2cnc(N(C)C)nc21`, the “activity, negative = inhibition” value is 14.1% (inactive). As for `CN(C)c1ncc2nc(-c3ccc(Cl)cc3)c(=O)n(C[C@H]3CCCO3)c2n1`, the “activity, negative = inhibition” value is -7.59% (inactive). Regarding `COc1ccccc1CNc1ccnc(-c2ccc(N(C)C)cc2)n1`, the AC50 is 7.94 µM (active). Consider `CCC/C=C(\CCC)C(NC(=O)Cc1ccccc1)c1ccc(C(=O)OC)cc1` (configuration not stated), for which the AC50 is 3.98 µM (active). Turning to `COc1ccc(O[C@H]2C=C[C@@H](c3ccccc3)O[C@@H]2CO/N=C(\C)CCN2CCc3nc(-c4ccccc4)c(-c4ccccc4)cc3C2)cc1`, the “activity, negative = inhibition” value was -57.3% [at 11.4 µM] (inactive). On the same count and under the same terms, the same measure for `CN(C(=O)c1ccncc1)c1ccccc1`: -11.8% [at 11.4 µM] (inactive). Take `COc1cccc(-c2cc(=O)c3ccccc3o2)c1N`: the AC50 is 7.94 µM (active). For the compound `COc1cccc(NC(=O)CSc2nnc(CN3CCOCC3)n2C)c1`, the “activity, negative = inhibition” value was -19.6% (inactive).

For the compound `CC(C)(C[C@@]1(C)NC(=O)NC1=O)OCc1ccccc1`, the activity, negative = inhibition is -6.17% [at 11.4 µM] (inactive). Regarding `O=C(Nc1cccc(Br)c1)/C(=C\c1cccnc1)NC(=O)c1ccco1`, the AC50 is 0.501 µM (active).

Turning to `CN1CCN(c2ncncc2-c2ccc(C(=O)N(C)C)cc2)CC1`, the AC50 was 15.8 µM (active). For the compound `CS(=O)(=O)N1CCC2(CCCN(c3ncccn3)C2)CC1`, the “activity, negative = inhibition” value was -23.3% (inactive). As for `Cc1ccc(C(=O)NCCNc2ccc(Cl)cc2[N+](=O)[O-])o1`, the AC50 was 6.31 µM (active). As for `CCC(=O)Nc1cc(-c2nn(C)c(=O)c3ccccc23)ccc1N1CCCCC1`, the “activity, negative = inhibition” value is -26.6% (inactive). Consider `COc1ccc(NC(=O)COc2ccc(CNCCCN3CCOCC3)cc2OC)cc1`, for which the “activity, negative = inhibition” value is -19.4% (inactive). On to `COc1ccc2nc(C)cc(SCC(=O)NNC(=O)COc3ccc(C)cc3)c2c1`, for which the AC50 is 2.24 µM (active). Take `Cc1ccc(/C=C/c2nnc(-c3cccs3)o2)cc1`: the activity, negative = inhibition was 6.75% [at 2.29 µM] (inactive). For `Cc1ccccc1C(=O)Nc1ccc(C(=O)NNC(=O)CCCOc2ccc(Cl)cc2Cl)cc1`, the activity, negative = inhibition was -18.9% [at 2.29 µM] (inactive). The same measure, in the same setting: the same measure for `CCOc1ccc(C(=O)CCC(=O)O)cc1`: 4.1% (inactive); for `Cc1c(Br)cc(C(=O)NC2CCCCC2)c(C)c1C`: -5.25% [at 2.29 µM] (inactive); for `C[n+]1cccc(CNC(=O)/C=N/O)c1`: -4.34% (inactive). The same measure, in the same setting: the same measure for `O[C@H](CN1CCN(c2cccc(Cl)c2)CC1)C(c1ccccc1)c1ccccc1`: -19.9% (inactive). With `COc1ccc(/C(O)=C2/C(=O)C(=O)N(CCN3CCOCC3)C2c2ccc(C)cc2)cc1` (configuration not stated), the “activity, negative = inhibition” value is -8.55% (inactive). On the same count and under the same terms, with `COc1cc(N2CCOCC2)ncn1` the figure was -0.512% (inactive).

Turning to `COc1ccccc1N1CCN(c2nc(-c3ccccc3)cc(C(F)(F)F)n2)CC1`, the “activity, negative = inhibition” value was -14.8% (inactive). On to `CC(C)CCNC1=NCCCCC1`, for which the “activity, negative = inhibition” value was -3.64% (inactive). `COC(=O)[C@@]1(Cc2ccc(OC)cc2)[C@H]2c3cc(C(=O)N4CCCC4)n(Cc4ccc(C(F)(F)F)nc4)c3C[C@H]2CN1C(=O)c1ccccc1`: the AC50 was 3.16 µM (active). With `Cc1cc(C)nc(SCc2nnc(SCC(N)=O)n2Cc2ccco2)n1`, the AC50 was 15.8 µM (active). Regarding `O=C(/C=C/c1ccccc1)N1CCN(Cc2nc3ccccc3c(=O)[nH]2)CC1`, the “activity, negative = inhibition” value is -25.9% (inactive). Consider `Cc1ccc(C)n1C(Cc1ccccc1)C(=O)O` (configuration not stated), for which the “activity, negative = inhibition” value is -6.07% (inactive). In the case of `O=S1(=O)C=C(SCc2cccc(Cl)c2)Nc2ccccc21`, the AC50 is 2 µM (active). As to `CCOC(=O)C1=C(C)Nc2ncnn2C1c1cccnc1` (configuration not stated), the AC50 was 11.2 µM (active). For the compound `O=C(O)CCC(O)=C1S(=O)(=O)OCCOS1(=O)=O`, the activity, negative = inhibition was 2.08% [at 11.4 µM] (inactive). For `CCOC(=O)c1cnc2cc(-c3ccc(C(C)(C)C)cc3)nn2c1N`, the “activity, negative = inhibition” value is 7.33% (inactive). With `COCC(=O)N1CCC2(CC1)CN(C(=O)Nc1cccc(C#N)c1)C2`, the “activity, negative = inhibition” value is -6.1% (inactive). On to `CC(C)NCCOCCSc1ccc(Cl)cc1`, for which the “activity, negative = inhibition” value was -10.4% (inactive).

Consider `Cc1nc2cc(NC(=O)CSc3nc4c(C)cccc4cc3C#N)ccc2s1`, for which the AC50 was 2.82 µM (active). As to `CC(=O)NC1=NC(=O)C(C)S1` (configuration not stated), the activity, negative = inhibition was -3.3% [at 2.29 µM] (inactive). `CCn1c(N)nc2ccccc21`: the “activity, negative = inhibition” value is -22.1% (inactive). The same measure, in the same setting: with `CC1CN(C(=O)CN2C(=O)NC3(CCCCCC3)C2=O)CC(C)O1` (configuration not stated) the figure was 25.3% (inactive).
